This note sets out measurements from PubChem BioAssay AID504329 (Southern Research Specialized Biocontainment Screening …, 2011).

Structures are written as SMILES. Screen size: about 340,000 compounds; about 1,000 (0.29%) were called active. A selection follows. Entries with a potency or affinity are not part of this list. A number with no mark means an inactive call. No stated cut-off is given here; in the data, inconclusive means inhibition above about 27% without an active follow-up result; inactive means below that.

A short description of the test: NS1A inhibition, H1N1 influenza, cell based functional assay (AID 504329). The following applies: percent inhibition, at 12.5 µM, active compounds read high.
Consider `COC(=O)Nc1ccc(S(=O)(=O)N2CCC(C(=O)N3CCCCC3C)CC2)cc1` (centres undefined), for which the inhibition is -11.1%.
In the case of `COc1ccccc1NS(=O)(=O)c1cc(C(=O)NCC(C)(C)N2CCOCC2)ccc1C`, the inhibition is -2.2%.
To `CCOc1ccc(CN(CC)C(=O)Cc2c[nH]c3ccccc23)cc1OC` belongs -0.83%; to `O=C(O)[C@H](Cc1ccccc1)N1C(=O)c2ccncc2C1=O`, -6.13%; to `CC(=O)c1c(C)[nH]c(C(=O)OCC(=O)NCc2ccc3c(c2)OCO3)c1C`, -0.39%.
`O=C(O)CNC(=O)CC1S/C(=N/N=C2/NC(=O)CS2)NC1=O` (centres undefined): the inhibition was 16.4%.
As for `NC1=NC(=O)C(CC(=O)NCc2ccccc2)S1` (centres undefined), the figure is 2.63%; as for `NC(=O)NC(=O)CC1S/C(=N/N=C2/NC(=O)CS2)NC1=O` (centres undefined), 5.04%; as for `CCN=C1SC(CC(=O)NC(N)=O)C(=O)N1CC` (centres undefined), 0.98%.
Consider `CCN(CC)CCOc1ccccc1C(C)=O`, for which the inhibition was -6.91%.
For the compound `COc1ccc(CNC(=O)C(C)Sc2ccc(S(=O)(=O)N3CCOCC3)cn2)cc1` (centres undefined), the inhibition was -8.84%.
As to `CN(C)C(=O)C(OC(=O)c1ccc2c(c1)CCCC2)c1ccccc1` (centres undefined), the inhibition is -4.12%.
For `Nc1cc([N+](=O)[O-])ccc1OCc1ccccc1`, the inhibition is -17.4%.
To `CC(=O)Nc1ccc(OCc2ccccc2)cc1[N+](=O)[O-]` belongs -2.5%; to `S=C(Nc1ccc(Cl)cc1)Nc1ccc2c(c1)OCCO2`, -3.12%.
Take `COc1ccc(OC)c(S(=O)(=O)Nc2c(C)cccc2C)c1`: the inhibition was -4.66%.
`CCCNC1=C(N(C(C)=O)c2cccc(F)c2)C(=O)c2ccccc2C1=O`: the inhibition is -1.3%.
To `O=C1C(Cl)=C(NCCc2ccccc2)C(=O)c2ccccc21` belongs 28.7%; to `CC(=O)N(Cc1ccc(F)cc1)c1cccc(C)c1C`, 5.28%; to `CN(CC(=O)NCCc1ccc(F)cc1)Cc1ccccc1`, 0.42%.
As for `O=C1C=C(Nc2ccc(Cl)cc2)CC(c2ccccc2)C1` (centres undefined), the inhibition was 1.69%.
As for `CC(C)CCN1C(Nc2ccccc2)=NC[C@@H]1Cc1ccccc1`, the figure is -9.63%; as for `COC(=O)c1cc2c(-c3ccccc3)c(C)c3ccccn3c-2c1C(=O)OC`, 26.4%; as for `COC(=O)c1cc2ccccn2c2c(C(=O)OC)c(C(=O)OC)cc1-2`, 16.8%.
To `CC(=O)NC1c2ccccc2C(=O)N1Cc1ccccc1` (centres undefined) belongs -3.85%; to `O=[N+]([O-])c1cccc(/C=N/Nc2nc(NCc3ccccc3)nc(N3CCOCC3)n2)c1`, 0.07%; to `O=[N+]([O-])c1ccc(/C=N/Nc2nc(NCc3ccccc3)nc(N3CCOCC3)n2)cc1`, -9.38%.
For `COc1ccc(NC(=O)[C@H](CCS(C)(=O)=O)N2Cc3ccccc3C2=O)c(OC)c1`, the inhibition is 28.3%.
As for `C[C@H](OC(=O)c1[nH]cnc1C(=O)N1CCN(C(=O)OC(C)(C)C)CC1)c1ccccc1`, the inhibition is -7.71%.
As for `CC1=NN(c2ccc(Cl)c(C(=O)O)c2)C(=O)/C1=C\c1ccc(-c2ccc(C(=O)O)cc2)o1`, the figure is 19.4%; as for `CC1=NN(c2ccc(C(=O)O)cc2)C(=O)/C1=C/c1ccc(-c2ccccc2F)o1`, 23.6%.
To `CC(=O)Nc1ccc(S(=O)(=O)N2CCC3(CC2)OCCO3)cc1` belongs 4.94%; to `COC(=O)c1ccc(O)cc1`, -1.72%.
For the compound `COC(=O)c1ccc2c(c1)C(C)(C)C(/C=C/c1ccc(OC)c(OC)c1OC)=[N+]2C`, the inhibition was 4.08%.
To `COC(=O)c1ccc2nc(C)c(C)nc2c1` belongs -1.98%; to `COC(=O)c1ccc2c(c1)C(=O)/C(=C/c1ccc(O)cc1)O2`, -8.68%; to `CNC(=O)c1c(C)noc1C`, -6.29%.
To `Clc1ccc(SCc2cc(N3CCOCC3)nc(-c3ccccn3)n2)cc1` belongs -0.35%; to `Clc1ccc(SCc2cc(Cl)nc(-c3ccccc3)n2)cc1`, 3.7%; to `COc1ccccc1N/C=C(\C#N)c1nc2ccccc2[nH]1`, 10.7%.
In the case of `Cc1cc(=O)[nH]c(N=N/C(=N/Nc2ccc(O)cc2)c2ccccc2)n1`, the inhibition was 13.6%.
Turning to `O=C(/C(=N\Nc1ccc(Br)cc1)Sc1nnnn1-c1ccccc1)c1ccccc1`, the inhibition is 4.24%.
To `C/C(=N\Nc1ccc(C(=O)O)cc1)c1ccc(Br)cc1` belongs -17.3%.
To `COc1ccc(N/N=C(/N=Nc2nc(C)cc(=O)[nH]2)c2ccccc2)cc1` belongs 26.3%; to `COc1ccc(S(=O)(=O)N2CCOC2CNC(=O)C(=O)NCCc2ccccc2)cc1OC` (centres undefined), 2.48%; to `Cc1ccc(C)n1-n1cnc2sc3c(c2c1=O)CCC3`, 0.86%.
In the case of `COc1ccccc1C(CNC(=O)c1ccc(S(=O)(=O)N2CCCCC2)cc1)N(C)C` (centres undefined), the inhibition is -6.72%.
Turning to `O=C(O)C(Cc1ccccc1)N=C(NS(=O)(=O)c1ccccc1)c1ccccc1` (centres undefined), the inhibition is -1.07%.
Take `CCOC(=O)C1CCN(Cc2c(O)ccc3ccccc23)CC1`: the inhibition is -4.79%.
As for `CCOC(=O)C1CCN(Cc2ccc(OC)c(C)c2OC)CC1`, the figure is 0.38%; as for `Cc1ccc(NCc2ccc(O)c3ncccc23)cc1C`, -2.65%.
On to `Cc1ccc(C)c(S(=O)(=O)N2CCN(Cc3ccc(O)c4ncccc34)CC2)c1`, for which the inhibition was -17.5%.
As for `OC1(C#CCN2CCCC2)CCCCC1`, the figure is -3.16%; as for `Cc1ccc(F)cc1NC(=O)CSc1nnc(CNC(=O)c2ccco2)n1C`, -10.7%; as for `N#CC(C#N)=C1NC(N)=C(C#N)C(c2ccccc2)=C1C#N`, -3.59%.
Regarding `CCc1cccc(OCC(=O)N(C)CC(=O)Nc2cccc(F)c2)c1`, the inhibition was -9.68%.
To `CCOc1ccc(NC(=O)N(CCN2CCOCC2)Cc2ccc3c(c2)CCCN3CC)cc1` belongs 16.9%; to `CCN1CCCc2cc(CN(CCN3CCOCC3)C(=O)Nc3ccc(C)c(C)c3)ccc21`, 22.9%.
To `O=c1ccc(/C=C/c2ccccc2)nn1Cc1ccc(F)cc1` belongs 1.19%; to `Cn1c(C(=O)O)cc2cc(Oc3ccccc3)ccc21`, -27.7%.
Turning to `O=C1CCC(=O)N1OCCOc1ccccc1`, the inhibition is 6.54%.
To `COc1ccc(/C=C/C(=O)OCC(=O)Nc2cccc(C(C)=O)c2)cc1` belongs -8.13%; to `O=[N+]([O-])c1ccc(Cl)cc1Sc1nc2ccccc2o1`, 4.69%; to `O=[N+]([O-])c1ccc(CSc2nc3ccccc3o2)cc1`, 11.7%.
To `CCN(Cc1cnn(C)c1)C(=O)CC1C(=O)NCCN1Cc1cccc(OC)c1OC` (centres undefined) belongs -0.14%; to `C[N+]1=C(/C=C/Nc2ccccc2)C(C)(C)c2ccccc21`, -0.67%; to `C[N+]1=C(/C=C/Nc2ccccc2Cl)C(C)(C)c2ccccc21`, 3.87%.
Regarding `O=c1c(-c2ccccc2)c(O)cc(-c2ccncc2)n1-c1ccc(Cl)cc1`, the inhibition is 1.22%.
To `COc1cccc(OC)c1C(=O)Nc1sc2c(c1C(N)=O)CCN(Cc1ccccc1)C2` belongs 0.91%.
Take `O=[N+]([O-])c1ccc(C[n+]2cccc3ccccc32)cc1`: the inhibition was 2.93%.
In the case of `O=[N+]([O-])c1ccc(C[n+]2cccc3c4ccccc4ccc32)cc1`, the inhibition is -5.37%.
As for `O=C1C(NS(=O)(=O)c2cccs2)=C(N2CCOCC2)C(=O)c2ccccc21`, the figure is 10.6%; as for `O=C1C(NS(=O)(=O)c2cccs2)=C(N2CCN(c3cccc(Cl)c3)CC2)C(=O)c2ccccc21`, 19.4%; as for `O=C1C(NS(=O)(=O)c2cccs2)=C(N2CCN(Cc3ccccc3)CC2)C(=O)c2ccccc21`, 13.7%.
As for `CN1CCN(C2=C(NS(=O)(=O)c3cccs3)C(=O)c3ccccc3C2=O)CC1`, the figure is -3.67%; as for `CCOC(=O)N1CCN(S(=O)(=O)N2CCCC(C(=O)NCc3ccc(OC)cc3)C2)CC1` (centres undefined), -1.33%; as for `CCOC(=O)c1cnc2c(OC)cccc2c1N1CCN(c2ccccn2)CC1`, 3.27%.
Take `CC(=O)OCCc1c(C)nc2nc[nH]n2c1=O`: the inhibition was -2.62%.
As for `O=C(Cc1ccc(Cl)cc1)Nc1ccccc1C(=O)Nc1ccc(C(=O)O)cc1`, the figure is 9.57%; as for `O=C1CCN(S(=O)(=O)c2ccccc2)CCN1CCOCc1ccc(Cl)cc1`, -21.7%; as for `Cc1ccc(S(=O)(=O)NC(=O)Nc2ccccc2)cc1`, -7.51%.
As to `Cc1ccc(S(=O)(=O)NC(=O)Nc2ccc(F)cc2)cc1`, the inhibition was -6.14%.
Turning to `O=C(CCc1nnc(Cc2ccc(-c3ccccc3)cc2)o1)NCC1CC1`, the inhibition was -11.2%.
`COc1ccc(CCN2CC(C(=O)Nc3ccccc3F)CC2=O)cc1OC` (centres undefined): the inhibition was -13.5%.
With `O=C(NCCCn1ccnc1)C(=O)NCC1OCCN1S(=O)(=O)c1ccc(F)cc1` (centres undefined), the inhibition was 19.7%.
With `O=C(NCCCn1ccnc1)C(=O)NCC1OCCN1S(=O)(=O)c1ccc(Cl)cc1` (centres undefined), the inhibition is 13.8%.
As for `Cc1ccc(/C=C/C(=O)NC(C)c2ccccc2)cc1` (centres undefined), the figure is 2.36%; as for `O=C(CSCc1ccc([N+](=O)[O-])cc1)Nc1ccccc1C(=O)O`, -16.2%; as for `O=[N+]([O-])c1cc(Cl)ccc1N1CCOCC1`, 6.25%.
As for `COc1cc([N+](=O)[O-])c(N2CCOCC2)c([N+](=O)[O-])c1OC`, the figure is 3.06%; as for `Cc1cccc(OC(=O)n2c(=S)oc3cc(Cl)ccc32)c1`, 1.29%.
For `CC(C)[C@H](NC(=O)C1CCN(C(=O)[C@@H]2CCCN2)CC1)C(=O)NCc1ccc(F)cc1`, the inhibition is -5.22%.
For the compound `Cc1ccc(C(=O)NC(=S)/C=C2\N(C)c3ccccc3C2(C)C)cc1`, the inhibition is 5.06%.
For the compound `COc1ccccc1C(=O)NC(=S)/C=C1/N(C)c2ccccc2C1(C)C`, the inhibition is 22.9%.
